From PubChem
Shown is part of a subset that was picked to be rich in hits.
BJeLR viab HTS: BJeLR cell viability reduction. BJeLR fibroblasts viability, CellTiterGlo ATP luminescence, 48 h; HRASV12, hTERT and SV40 LT/ST transformed. viability loss activity score, % (no concentration beside the values). actives 0.64% (n = 30,000); in the data active means viability loss activity score above about 50%;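 further: higher score means fewer live cells and less ATP luminescence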
MITF inhib: MITF inhibition | actives 0.28% (n = 37,000) | inhibition, % (concentration not given with the values) | TRPM1 promoter luciferase, luminescence, 24 h; in the data active means inhibition above about 85%;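 further: human melanocyte line stably carrying TRPM1 promoter luciferase reporter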
Hedgehog inh: Sonic Hedgehog pathway inhibition. AID 2313. inhibition, % (test concentration not listed). actives 2.1% (n = 22,000). Shh-LIGHT2 Gli-luciferase reporter, 30 h;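 active means mean inhibition across valid replicates above about 65%, limit read from the data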;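 further: pathway switched on by Shh-conditioned medium diluted 1 in 25 in low serum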
* marks the source's active call; other numbers are inactive results; . = no result shown.

SMILES	BJeLR viab HTS	MITF inhib	Hedgehog inh
C[C@H]1CN([C@@H](C)CO)C(=O)c2cccc(NC(=O)C3CC3)c2O[C@H]1CN(C)S(=O)(=O)c1ccc(F)cc1	12	5	2
CCOC(=O)N1CCC(NC(=O)c2cc(Sc3ccc(Cl)cc3)nc3ccccc23)CC1	3	.	.
CC(C)(CCO[C@@H]1O[C@H](CO[C@@H]2OC[C@@H](O)[C@H](O)[C@H]2O)[C@@H](O)[C@H](O)[C@H]1O)C[C@@H]1C(C(=O)O)=CC[C@]2(C(=O)O)C1=CCC1[C@@]3(C)CC[C@H](O[C@@H]4O[C@H](CO[C@@H]5O[C@H](CO)[C@@H](O)[C@H](O)[C@H]5O)[C@@H](O)[C@H](O)[C@H]4O)C(C)(C)C3CC[C@]12C (stereo partly drawn)	.	.	106*
Cn1cc(C2=C(c3cn(CCCSC(=N)N)c4ccccc34)C(=O)NC2=O)c2ccccc21	56*	68	44
CC(C)c1ccc(NC(=O)C(c2ccccc2)N2CCc3ccccc32)cc1 (stereo not drawn)	-2	.	.
O=C(NCC1CCCO1)c1cc(-c2ccc(Cl)s2)nc2ccccc12 (stereo not drawn)	0	.	.
Clc1ccc(CO/N=C(\Cn2ccnc2)c2ccc(Cl)cc2Cl)c(Cl)c1	-10	93*	104*
COc1c(-c2ccccc2)oc2c(CC=C(C)C)c3c(c(OC)c2c1=O)C=CC(C)(C)O3	-4	3	-8
CC(C)(C)C(=O)CSc1ncnc2sc3c(c12)CCCC3	.	-53	.
C[C@@H]1CN([C@@H](C)CO)C(=O)c2cccc(NC(=O)Nc3ccc(F)cc3)c2O[C@H]1CN(C)S(=O)(=O)c1ccc(Cl)cc1	-8	9	4
Cc1cc(C)c(NC(=O)CSc2nc(-c3ccccc3)c(-c3ccccc3)[nH]2)c(C)c1	.	92*	.
COc1ccc(NC(=O)N(C)C[C@H]2Oc3ccc(NS(=O)(=O)c4cn(C)cn4)cc3CC(=O)N([C@H](C)CO)C[C@H]2C)cc1	.	-9	23
COc1ccc(/C=C2\Oc3ccccc3N(CC(=O)NC(C)c3ccccc3)C2=O)cc1 (stereo not drawn)	13	.	.
Cc1cc(Br)ccc1NC(=O)CS(=O)(=O)c1cccc2nsnc12	17	.	.
C=C1C(=O)OC2/C=C(\CO)C(OC(C)=O)C/C=C(/C)CC(OC(=O)/C(C)=C\CO)C12 (stereo not drawn)	34	-5	48
CNC1CCc2cc(OC)c(OC)c(OC)c2-c2ccc(OC)c(=O)cc21 (stereo not drawn)	59*	32	92*
Cc1ccc(S(=O)(=O)N(C)C[C@@H]2Oc3c(NC(=O)c4ccc(-c5nccs5)cc4)cccc3C(=O)N([C@H](C)CO)C[C@@H]2C)cc1	-4	29	-7
O[C@H]1C=C2CCN3Cc4cc5c(cc4C(C23)[C@@H]1O)OCO5 (stereo partly drawn)	39	63	99*
C[C@@H]1CN([C@@H](C)CO)C(=O)c2cccc(NC(=O)Nc3ccccc3)c2O[C@@H]1CN(C)S(=O)(=O)c1ccc(F)cc1	-3	21	-36
O=C(CCn1c(=O)c2ccccc2n(CC(=O)Nc2ccccc2)c1=O)NCCc1ccccc1	7	.	.
COc1c(Cc2ccccc2O)c(O)c(Cc2ccccc2O)c(O)c1C(=O)CCc1ccccc1	6	91*	89*
CC1(C)CC[C@@]2(C(=O)O[C@@H]3O[C@H](CO)[C@@H](O)[C@H](O)[C@H]3O)C(C1)C1=CCC3[C@@]4(C)CC[C@@H](O[C@@H]5O[C@H](CO)[C@@H](O)[C@H](O)[C@H]5O[C@@H]5O[C@H](CO)[C@@H](O)[C@H](O)[C@H]5O)C(C)(C)C4CC[C@@]3(C)[C@]1(C)C[C@H]2O (stereo partly drawn)	-4	-4	-39
